The text below walks through data of PubChem BioAssay (Tox21).

Inconclusive results are not listed. Entries that show only a call come without a potency. A number with no mark means an inactive call. The source made the active and inactive calls. The call rests on the fitted dose curve; in most records, active means well fitted cell-killing curve with a large enough effect in the repeat runs; inconclusive means weak or mixed curves; inactive means no such curve, though single readings can be large or run the other way.
Potency means the concentration at half of the fitted maximal effect.

This assay is described as follows: qHTS assay to identify small molecule antagonists of the peroxisome proliferator-activated receptor delta (PPARd) signaling pathway - cell viability counter screen (AID 743213). Further: nearly all actives have a fitted effect of over 50% in size. Particulars: PPARd-bla HEK293H viability, CellTiter-Glo luminescence, 17 h; series mostly up to 62 µM; viability change, negative = cytotoxic: at the top concentration. An excerpt:
U.S. Tox21 Program National Center for Advancing Translational Sciences [NCATS] NIH Chemical Genomics Center [NCGC] U.S. Environmental Protection Agency [EPA] National Institutes of Environmental Health Sciences [NIEHS] National Toxicology Program [NTP] U.S. Food and Drug Administration [FDA] Tox21 Assay Overview: The peroxisome proliferator-activated receptors (PPARs) are lipid-activated transcription factors of the nuclear receptor superfamily with three distinct subtypes namely PPAR alpha, PPAR delta (PPARd) and PPAR gamma. All these subtypes heterodimerizes with Retinoid X receptor (RXR) and have different physiological functions. […] To identify the compounds that inhibit PPAR-delta signaling, GeneBLAzer PPAR delta UAS-bla HEK293H cell line (Invitrogen, Carlsbad, CA, USA) containing a beta-lactamase reporter gene under the control of an Upstream Activator Sequence (UAS) was used to screen the Tox21 compound library. The cytotoxicity of the Tox21 compound library against the PPARd-bla cell line was tested in parallel by measuring the cell viability using CellTiter-Glo assay (Promega, Madison, WI) in the same wells.
Tox21 Assay Protocol Summary: PPARd-bla cells were dispensed at 3000 cells/5uL/well in 1536-well black wall/clear bottom plates using a Multidrop Combi (Thermo Fisher Scientific, Waltham, MA) dispenser. After the assay plates were incubated at 37 C and 5% CO2 for 5 h, 23 nL of compounds dissolved in DMSO, positive controls or DMSO only was transferred to the assay plate by a Pintool station (Kalypsys, San Diego, CA), followed by addition of 1ul L165041 (300 nM, final concentration in the wells). The assay plates were incubated at 37 C for 17 h, and then 1 uL of LiveBLAzerTM B/G FRET substrate was added using a Bioraptr Flying Reagent Dispenser (FRD) workstation (Beckman Coulter, Indianapolis, IN, USA). The assay plates were incubated at room temperature for 2 h and fluorescence intensity was measured by an Envision plate reader (PerkinElmer, Shelton, CT). For cell viability readout that measures cytotoxicity, 3 ul/well of CellTiter-Glo reagent was added into the assay plates using a Bioraptr FRD. After 30 min incubation at room temperature, the luminescence intensity in the plates was measured using a ViewLux plate reader (PerkinElmer).
In general terms: qHTS replaces the single test concentration by a dilution series.
With `O=C1O[C@H]([C@H](O)CO)C(O)=C1O`, the Potency result is “inactive”. Turning to `Cc1nnc(NS(=O)(=O)c2ccc(N)cc2)s1`, the Potency result is “inactive”. In the case of `CCOC(=O)c1ccc(O)cc1`, the Potency result is “inactive”. For `Cc1ccc(Cl)cc1`, the Potency result was “inactive”.

With `Cc1ccc(C(C)C)cc1`, the Potency result is “inactive”. For `O=C(O)Cc1c[nH]c2ccccc12`, the Potency result is “inactive”. Consider `C=C(C)CC(C)(C)C`, for which the Potency result was “inactive”.

Consider `O=Cc1ccc(CO)o1`, for which the “viability change, negative = cytotoxic” value was -3.23%.

As to `O=[N+]([O-])c1cc(C(F)(F)F)ccc1Cl`, the Potency result is “inactive”. `OCC(O)CS` (stereo not given): the Potency entry is “inactive”. `OCC(CO)(CO)CO`: the “viability change, negative = cytotoxic” value is -5.49% [at 80.4 µM]. On to `O=[N+]([O-])c1ccccc1C(F)(F)F`, for which the Potency result was “inactive”. `CCOC(=O)CC(=O)OCC`: the Potency result is “inactive”.

Take `NCCNCCNCCN`: the “viability change, negative = cytotoxic” value is 9.05%. On to `CCCCC(=O)O`, for which the Potency result is “inactive”.

Consider `N[C@@H](Cc1cc(I)c(Oc2ccc(O)c(I)c2)c(I)c1)C(=O)O`, for which the Potency entry was “inactive”.

Regarding `C=C(CC(=O)O)C(=O)O`, the Potency entry was “inactive”. Consider `COc1ccc([C@@H]2CC(=O)c3c(O)cc(O[C@@H]4O[C@H](CO[C@@H]5O[C@@H](C)[C@H](O)[C@@H](O)[C@H]5O)[C@@H](O)[C@H](O)[C@H]4O)cc3O2)cc1OC`, for which the Potency entry was “inactive”. For `Nc1nc(N)c2nc(-c3ccccc3)c(N)nc2n1`, the Potency entry is “inactive”. Consider `NC(N)=S`, for which the Potency result was “inactive”. With `CC1=CC(=O)CC(C)(C)C1`, the Potency result was “inactive”.

As for `CC(COCC(C)OC(=O)c1ccccc1)OC(=O)c1ccccc1` (stereo not given), the “viability change, negative = cytotoxic” value is 12%.

For the molecule `OB(O)O`, the Potency result was “inactive”.

With `CC(C)c1ccc(C(C)C)cc1`, the Potency result is “inactive”. Still for that read-out and setting: to `CC(C)=CCC/C(C)=C/C=O` belongs “inactive”; to `OCCOCCOCCOCCOCCO`, “inactive”; to `c1cnc2c(c1)ccc1cccnc12`, 389 nM (active). For `OCc1ccc(Cl)cc1Cl`, the Potency entry was “inactive”. Regarding `CC(O)CNCC(C)O` (stereo not given), the Potency result was “inactive”. For `CCCCC(CC)COC(=O)c1ccc(C(=O)OCC(CC)CCCC)cc1` (stereo not given), the Potency result is “inactive”. In the case of `CCCCCC(C)=O`, the Potency result is “inactive”. As to `Cc1ccc([N+](=O)[O-])cc1N`, the Potency entry was “inactive”. Turning to `CS(=O)(=O)c1ccc(Cl)cc1`, the Potency entry was “inactive”. Regarding `COC(=O)/C=C\C(=O)OC`, the Potency result was “inactive”. As to `O=C1CCCCCCCCCCC1`, the Potency result was “inactive”. As for `O=C(c1ccccc1)c1ccc(O)c(O)c1O`, the “viability change, negative = cytotoxic” value is -15.3%. Regarding `CCCOCC(C)O` (stereo not given), the Potency result is “inactive”. Still for that read-out and setting: the entry for `Cc1ccc(C)c(S(=O)(=O)O)c1` is “inactive”; for `CC(=O)OC(C)(C)C1CC=C(C)CC1` (stereo not given) it is “inactive”. For the molecule `Nc1cccc(N)n1`, the “viability change, negative = cytotoxic” value was -1.6%.
